{"source": "PubChem BioAssay AID1985", "about": "(Southern Research Specialized Biocontainment Screening …, 2009)", "note": "About 1,000 (43%) of roughly 2,300 compounds were called active. No rule for the calls is given here. The set was probably picked from earlier hits. The list shows a part of the results. Results with a measured potency or affinity are listed apart.", "data": [{"assay": "PhoP regulon inhibitor project modified counter assay, GFP fluorescence readout, dose response (AID 1985)", "conditions": "S. Typhi, 4 h; series mostly up to 150 µM", "values": [{"smiles": "Cc1c(O)cccc1C(=O)N[C@@H](CSc1ccccc1)[C@H](O)CN1C[C@H]2CCCC[C@H]2C[C@H]1C(=O)NC(C)(C)C", "outcome": "inactive"}, {"smiles": "CCc1nc(SCC(=O)NCCc2ccccc2)c2c(=O)n(C)c(=O)n(C)c2n1", "outcome": "inactive"}, {"smiles": "Cc1cc(=O)oc2c(CN(C)Cc3ccccc3)c(O)ccc12", "outcome": "inactive"}, {"smiles": "O=C(N/N=C\\c1ccc(F)cc1)c1ccc(F)cc1", "outcome": "inactive"}, {"smiles": "CC(C)CNC(CC(=O)O)c1ccccc1", "note": "(stereo unspecified)", "outcome": "inactive"}, {"smiles": "CN(CCOc1ccc(Cl)cc1)CC(O)c1ccccc1", "note": "(stereo unspecified)", "outcome": "inactive"}, {"smiles": "CC(c1cccnc1)N(CCN(C)C)C(=O)Nc1ccc(Cl)c(Cl)c1", "note": "(stereo unspecified)", "outcome": "inactive"}, {"smiles": "CCS(=O)(=O)N1CCC(C(=O)NCc2cc(OC)ccc2OC)CC1", "outcome": "inactive"}, {"smiles": "CNC(CC(=O)c1ccc([N+](=O)[O-])cc1)C(Cl)(Cl)Cl", "note": "(stereo unspecified)", "outcome": "inactive"}, {"smiles": "O=[N+]([O-])c1ccc(CN2CCSCC2)cc1", "outcome": "inactive"}, {"smiles": "COc1ccc(Cl)cc1NC(=O)CN(C)CC(=O)Nc1ccccc1C(F)(F)F", "outcome": "inactive"}, {"smiles": "Cn1nnnc1SCc1nnc(-c2ccccc2Br)o1", "outcome": "inactive"}, {"smiles": "O=C(Nc1ccc(Cl)cc1)N1CCOC12CCC1(CC2)OCCO1", "outcome": "inactive"}, {"smiles": "Cc1cc(=O)oc2cc(OCC(=O)NC3CCCC3)ccc12", "outcome": "inactive"}, {"smiles": "COc1ccc(Nc2c3c(nc4ccccc24)CCC3)cc1", "outcome": "inactive"}, {"smiles": "Cc1ccc(CSc2nc3c(c(=O)[nH]2)CCC3)cc1", "outcome": "inactive"}, {"smiles": "Cc1cccc(Nc2c3c(nc4ccccc24)CCC3)c1", "outcome": "inactive"}, {"smiles": "FC(F)(F)c1ccccc1NC1=NCCC1", "outcome": "inactive"}, {"smiles": "CCCCNCCCOc1cccc(Cl)c1Cl", "outcome": "inactive"}, {"smiles": "COc1ccccc1/C=N/N1C(=O)c2cccc3cccc(c23)C1=O", "outcome": "inactive"}, {"smiles": "O=C(NC(=S)Nc1ccc(S(=O)(=O)Nc2nccs2)cc1)c1cccnc1", "outcome": "inactive"}, {"smiles": "C=CCSc1nnc(NC(=O)CSc2nc3ccccc3o2)s1", "outcome": "inactive"}, {"smiles": "CCOC(=O)c1nc2cc3n(c(CC(C)C)c-2c1C)CC(C)=C3C", "outcome": "inactive"}, {"smiles": "NS(=O)(=O)c1ccc(CCNC(=O)C(=O)C2C(=O)Nc3ccccc32)cc1", "note": "(stereo unspecified)", "outcome": "inactive"}, {"smiles": "COc1ccccc1-c1cc2nc(C)c(CCC(=O)NC(C)CCc3ccco3)c(C)n2n1", "note": "(stereo unspecified)", "outcome": "inactive"}, {"smiles": "CC(C)C(=O)Nc1ccccc1-c1nc2ccccc2[nH]c1=O", "outcome": "inactive"}, {"smiles": "COc1cccc(NC(=O)CN(C)C(C)C(=O)Nc2ccc(S(=O)(=O)N3CCOCC3)cc2)c1", "note": "(stereo unspecified)", "outcome": "inactive"}, {"smiles": "O=C(Nc1ccc(S(=O)(=O)N2CCCC2)cc1)c1cccnc1", "outcome": "inactive"}, {"smiles": "N/C(=N\\OC(=O)C(c1ccccc1)c1ccccc1)c1ccncc1", "outcome": "inactive"}, {"smiles": "CCOC(=O)C(O)(NC(=O)c1cccnc1)C(F)(F)F", "note": "(stereo unspecified)", "outcome": "inactive"}, {"smiles": "N/C(=N\\OC(=O)COc1ccc2ccccc2c1)c1ccccn1", "outcome": "inactive"}, {"smiles": "COc1ccc(N(C(=O)c2cccnc2)S(=O)(=O)c2ccc(F)cc2)cc1", "outcome": "inactive"}, {"smiles": "O=C1CCCC2=C1C(c1ccncc1)Nc1ccccc1N2", "note": "(stereo unspecified)", "outcome": "inactive"}, {"smiles": "COCCNC(=O)Cn1cnc2c1c(=O)n(C)c(=O)n2C", "outcome": "inactive"}, {"smiles": "c1ccc2sc(N3CN(CCN4CCOCC4)CN(c4nc5ccccc5s4)C3)nc2c1", "outcome": "inactive"}, {"smiles": "COc1ccc2sc(N(CCCN(C)C)C(=O)c3ccc(S(=O)(=O)N4CCc5ccccc5C4)cc3)nc2c1", "outcome": "inactive"}, {"smiles": "CC1CCN(c2nc3ccc(C(=O)NCCCN4CCCCC4)cc3s2)CC1", "outcome": "inactive"}, {"smiles": "CN1CCN(c2ccccc2NC(=O)c2sc3ccccc3c2Cl)CC1", "outcome": "inactive"}, {"smiles": "CN(C)CCOC(=O)c1sc2ccccc2c1Cl", "outcome": "inactive"}, {"smiles": "COc1cc(CNCCCN2CCOCC2)c(Br)cc1OCC(=O)Nc1ccccc1C", "outcome": "inactive"}, {"smiles": "CCc1c(C)nc2cc(-c3cc(OC)cc(OC)c3)nn2c1N1CCCC1", "outcome": "inactive"}, {"smiles": "Cc1ccc(C2CC(=O)NC(SCCC(C)C)=C2C#N)cc1", "note": "(stereo unspecified)", "outcome": "inactive"}, {"smiles": "COc1ccc2c(c1)c1nc(SCC(C)C)n(CCO)c(=O)c1n2C", "outcome": "inactive"}, {"smiles": "O=S(=O)(c1ccccc1)c1nc(-c2cccs2)oc1NCC1CCCO1", "note": "(stereo unspecified)", "outcome": "inactive"}, {"smiles": "O=C(NCC1CCCO1)c1cc2ccccc2oc1=O", "note": "(stereo unspecified)", "outcome": "inactive"}, {"smiles": "O=C(O)c1ccc(CSc2nnnn2C2CCCCC2)cc1", "outcome": "inactive"}, {"smiles": "Cc1cc(NC(=O)COC(=O)c2cccc(S(=O)(=O)N(C)C3CCCCC3)c2)no1", "outcome": "inactive"}, {"smiles": "O=C(O)Cn1c(=O)c2c3c(sc2n(Cc2ccccc2F)c1=O)CCCC3", "outcome": "inactive"}, {"smiles": "CC1(C)Oc2ccc3ccc(=O)oc3c2/C(=C/NCCN/C=C2\\C(=O)C(C)(C)Oc3ccc4ccc(=O)oc4c32)C1=O", "outcome": "inactive"}, {"smiles": "Cc1cccc(N(C(=O)CCC(=O)Nc2ccccn2)C(C(=O)NC(C)C)c2ccc(O)cc2)c1", "note": "(stereo unspecified)", "outcome": "inactive"}, {"smiles": "CCN1CCN(C(=O)/C=C/c2cccc(Cl)c2)CC1", "outcome": "inactive"}, {"smiles": "CCN1CCN(C(=O)Cc2coc3cc(C)cc(C)c23)CC1", "outcome": "inactive"}, {"smiles": "CN1CCN(C(=O)CSc2ccc(Cl)cc2)CC1", "outcome": "inactive"}, {"smiles": "O=C(O)c1cc2cc(F)ccc2[nH]1", "outcome": "inactive"}, {"smiles": "CCN1CCN(C(=O)c2cc3ccc(OC)cc3[nH]2)CC1", "outcome": "inactive"}, {"smiles": "COC(=O)C(O)(c1c(C)[nH]n(-c2ccccc2)c1=O)C(F)(F)F", "note": "(stereo unspecified)", "outcome": "inactive"}, {"smiles": "COc1cccc(C(c2c(C)[nH]n(-c3ccccc3)c2=O)c2c(C)[nH]n(-c3ccccc3)c2=O)c1O", "outcome": "inactive"}, {"smiles": "Cc1c(-n2c(SCC(=O)C(C)(C)C)nc3ccccc3c2=O)c(=O)n(-c2ccccc2)n1C", "outcome": "inactive"}, {"smiles": "Cc1nc(SCC(=O)N2c3ccccc3Sc3ccccc32)n[nH]1", "outcome": "inactive"}, {"smiles": "CC(=O)NCCn1c(SCc2ccccc2C)nc2ccccc2c1=O", "outcome": "inactive"}, {"smiles": "CC1(C)Cc2c(sc(NC(=O)COc3ccc(Cl)cc3)c2C(N)=O)C(C)(C)N1", "outcome": "inactive"}, {"smiles": "CCC1Oc2ccc(C)cc2N(CC(=O)NCC2COc3ccccc3O2)C1=O", "note": "(stereo unspecified)", "outcome": "inactive"}, {"smiles": "COc1ccccc1NC(=O)CN1CCC(c2nc3ccc(C)cc3[nH]2)CC1", "outcome": "inactive"}, {"smiles": "COc1ccc(C)cc1NC(=O)C1CCN(S(=O)(=O)c2c(C)noc2C)CC1", "outcome": "inactive"}, {"smiles": "COc1ccccc1-n1nc(C(=O)NCc2ccco2)c2ccccc2c1=O", "outcome": "inactive"}, {"smiles": "CC1CCN(CCCNC(=O)c2ccc3c(=O)n(Cc4ccc(Cl)cc4)c(=S)[nH]c3c2)CC1", "outcome": "inactive"}, {"smiles": "O=C(O)CC12CC3CC(C1)CC(n1ncc(NCC4CCCO4)c(Cl)c1=O)(C3)C2", "note": "(stereo unspecified)", "outcome": "inactive"}, {"smiles": "CCOC(=O)c1nc(C)n(-c2cc(Cl)ccc2Cl)n1", "outcome": "inactive"}, {"smiles": "Cc1ccc(CN2C3=NCCN3c3ccccc32)cc1", "outcome": "inactive"}, {"smiles": "O=C(CN1C2=NCCN2c2ccccc21)c1ccco1", "outcome": "inactive"}, {"smiles": "O=c1cc(-c2ccccc2)nc(N2CCN(Cc3ccccc3)CC2)[nH]1", "outcome": "inactive"}, {"smiles": "COc1cccc2[nH]c3c(N4CCN(Cc5ccc6c(c5)OCO6)CC4)ncnc3c12", "outcome": "inactive"}, {"smiles": "c1cc2c(cc1Oc1nc(N3CCOCC3)nc(N3CCOCC3)n1)OCO2", "outcome": "inactive"}, {"smiles": "Cc1ccc2nc3c(c(N)c2c1)CCN3C", "outcome": "inactive"}, {"smiles": "CC(C)N=C(N)N=C(N)Nc1ccc(Cl)cc1", "outcome": "inactive"}, {"smiles": "Cc1cc(NCCCn2ccnc2)n2ncc(-c3ccccc3)c2n1", "outcome": "inactive"}, {"smiles": "C[C@@H](C(=O)NC1CCCC1)N1C(=O)N2CCc3c([nH]c4ccccc34)[C@@]2(C)C1=O", "outcome": "inactive"}, {"smiles": "O=S1(=O)CC=C(CSC(=S)NC2CCS(=O)(=O)C2)C1", "note": "(stereo unspecified)", "outcome": "inactive"}, {"smiles": "CCc1cc(CNC(=O)C2CCC(=O)N(Cc3cccc(F)c3)C2)on1", "note": "(stereo unspecified)", "outcome": "inactive"}, {"smiles": "CC(C)NC(=O)CN1CCN(Cc2nc(C(c3ccccc3)c3ccccc3)no2)CC1", "outcome": "inactive"}, {"smiles": "Cc1cnc(NC(=O)CN2C(=O)C3CC=CCC3C2=O)s1", "note": "(stereo unspecified)", "outcome": "inactive"}, {"smiles": "CCc1nnc(NS(=O)(=O)c2ccc(NC(=S)NC(=O)/C=C/c3ccc(C(C)C)cc3)cc2)s1", "outcome": "inactive"}, {"smiles": "Cc1cc(NS(=O)(=O)c2ccc(NC(=O)C(C)Oc3ccc4c(C)cc(=O)oc4c3)cc2)no1", "note": "(stereo unspecified)", "outcome": "inactive"}, {"smiles": "Cc1cc(NS(=O)(=O)c2ccc(Nc3nc(-c4sc(NC(=O)c5ccccc5)nc4C)cs3)cc2)no1", "outcome": "inactive"}, {"smiles": "COc1nccnc1NS(=O)(=O)c1ccc(NC(=S)NC(=O)c2cccnc2)cc1", "outcome": "inactive"}, {"smiles": "CC(C)n1cnnc1SCC(=O)Nc1ccc(Br)cc1F", "outcome": "inactive"}, {"smiles": "COC(=O)c1ccc(C)c(NC(=O)CN2C(=O)c3ccccc3S2(=O)=O)c1", "outcome": "inactive"}, {"smiles": "CS(=O)(=O)c1cnc2c(-c3ccc(F)cc3)cnn2c1N", "outcome": "inactive"}, {"smiles": "O=C(CCl)NC1CCCc2ccccc21", "note": "(stereo unspecified)", "outcome": "inactive"}, {"smiles": "COc1ccc(NC(=O)N2CCc3ccccc32)cc1", "outcome": "inactive"}, {"smiles": "Cc1ccc(NC(=O)C(=O)NCc2ccncc2)cc1", "outcome": "inactive"}, {"smiles": "CCOc1ccccc1NC(=O)Nc1ccncc1", "outcome": "inactive"}, {"smiles": "S=C(NCc1ccc(Cl)cc1)Nc1ccncc1", "outcome": "inactive"}, {"smiles": "CCCCOc1ccc(-c2nnn(CC(=O)Nc3ncc(CC(=O)OCC)s3)n2)cc1", "outcome": "inactive"}, {"smiles": "CCOc1ccc(N2C(=O)CN(O)C=C3N=c4ccccc4=C32)cc1", "outcome": "inactive"}, {"smiles": "Cc1cccc(OCCSc2nnc(-c3ccoc3C)n2C)c1", "outcome": "inactive"}, {"smiles": "O=C(NCCCN1CCOCC1)c1sc2cc(Cl)ccc2c1Cl", "outcome": "inactive"}, {"smiles": "Cc1cccc(OCc2nnc(SCC(=O)N3CCCC3)n2C)c1", "outcome": "inactive"}, {"smiles": "C[N+]1(CC2COC3(CCCCC3)O2)CCCCC1", "note": "(stereo unspecified)", "outcome": "inactive"}, {"smiles": "CCN(CC)S(=O)(=O)c1ccc2c(c1)c(C(=O)O)cn2C", "outcome": "inactive"}, {"smiles": "Cc1nnc(SCC(=O)N(C(C)C)C(C)C)[nH]c1=O", "outcome": "inactive"}, {"smiles": "O=C1CCCN1c1ccc(CNS(=O)(=O)c2ccc(F)cc2)cc1", "outcome": "inactive"}, {"smiles": "CCCCOc1ccc(C2=NNC(=O)CC2)cc1", "outcome": "inactive"}, {"smiles": "O=C(O)c1cnn2c1NC(c1cccs1)CC2C(F)(F)F", "note": "(stereo unspecified)", "outcome": "inactive"}, {"smiles": "Cc1cc2ncn(/N=C/c3ccc([N+](=O)[O-])o3)c2cc1C", "outcome": "inactive"}, {"smiles": "O=C(Nc1ccccc1)c1cccnc1N1CCOCC1", "outcome": "inactive"}, {"smiles": "Cc1cccc(N2CCN(C(=O)C3CCN(c4nnc(-n5cccc5)s4)CC3)CC2C)c1", "note": "(stereo unspecified)", "outcome": "inactive"}, {"smiles": "COCCNC(=S)N=Nc1c(O)[nH]c2ccc([N+](=O)[O-])cc12", "outcome": "inactive"}, {"smiles": "c1ccc2c(c1)nc(N1CCOCC1)c1c3ccccc3[nH]c21", "outcome": "inactive"}, {"smiles": "CC(=O)N1CSCC1C(=O)N1CCN(c2ccc(N3CCOCC3)nn2)CC1", "note": "(stereo unspecified)", "outcome": "inactive"}, {"smiles": "Cc1nc2ccc(NC(=O)C(F)(F)F)cc2o1", "outcome": "inactive"}]}]}
